ADAM17 inh: ADAM17 inhibition, QFRET primary screen; recombinant ADAM17, EDANS/DABCYL FRET peptide cleavage; inhibition, % at 6.95 µM; actives 0.83% (n = 370,000);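 active = inhibition above the mean of compounds lying between control limits plus 3 SD, set per campaign, cut at about 8.5% in these data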;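 also: 0% = DMSO-only wells as the low control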
PLC-beta3 inh: inhibitors of human phospholipase C beta3 | Q01970 | Purified PLC-beta3, fluorogenic substrate, fluorescence | inhibition, % at 12.2 µM | actives 0.18% (n = 370,000) | AID 720704; in the data active = inhibition above about 11%;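 also: 0% = median of compound wells on plate and 100% = full blocker control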
PLC-gamma1 inh: PLC-gamma1 (human) inhibition, primary screen | purified PLC-gamma1, fluorogenic substrate, fluorescence | AID 720700 | inhibition, % at 12.2 µM | actives 0.84% (n = 370,000) | P19174; in the data active = inhibition above about 9.5%
KLK7 zymogen act: activators of human kallikrein-7 zymogen; actives 0.9% (n = 370,000); purified proKLK7, EDANS-DABCYL substrate fluorescence; 100% is mature enzyme control, 0% vehicle; activation, % at 7 µM; P49862;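 active = activation above the mean of all tested compounds plus 3 SD, computed per campaign excluding outliers beyond control limits, cut at about 13% in these data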
Target sequence (P49862 whole entry, looked up): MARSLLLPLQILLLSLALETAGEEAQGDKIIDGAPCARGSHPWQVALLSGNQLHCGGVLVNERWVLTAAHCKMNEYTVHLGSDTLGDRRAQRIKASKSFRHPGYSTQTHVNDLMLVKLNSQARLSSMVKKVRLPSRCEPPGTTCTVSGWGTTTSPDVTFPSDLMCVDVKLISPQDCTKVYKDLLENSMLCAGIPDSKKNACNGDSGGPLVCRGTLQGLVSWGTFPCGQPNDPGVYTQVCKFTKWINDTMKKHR
ADAM10 inh: ADAM10 inhibition, QFRET primary screen; O14672; actives 0.62% (n = 370,000); recombinant ADAM10, EDANS/DABCYL FRET peptide cleavage, 3 h; inhibition, % at 7 µM;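 active = inhibition above a per-campaign cutoff equal to the mean of compounds falling between control-based bounds plus 3 SD, cut at about 20% in these data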;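 also: 0% = DMSO wells while the 100% control is not disclosed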
sPLA2-III inh: Inhibits HGIII-sPLA2 liposome hydrolysis, primary screen. inhibition, % at 12.2 µM. QFRET BODIPY PC-A2 liposome hydrolysis, fluorescence. Q9NZ20. AID 743126. actives 0.56% (n = 370,000);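 active = inhibition above mean plus 3 SD of compounds lying within the high and low control bounds, cut at about 19% in these data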;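 also: 0% = median of test compound wells and 100% = no enzyme DMSO wells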
KLK7 act conf: proKLK7 activation, confirmation; activation, % at 7 µM; shares compounds with KLK7 zymogen act; actives 68% (n = 3,200); purified proKLK7, EDANS-DABCYL substrate fluorescence; scaled: vehicle 0, mature enzyme 100;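 active = activation, as change over the incubation, above the mean of all tested compounds plus 3 SD, cut at about 13% in these data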
EDANS interfere: counter-screen for kallikrein-7 activators: EDANS-DABCYL optical interference; shares compounds with KLK7 zymogen act; EDANS-DABCYL substrate fluorescence interference, no enzyme, 4 h; solvent 0%, active enzyme control 100%; activation, % at 7 µM; actives 80% (n = 3,200); AID 686952;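 active = activation above the all-compound mean plus 3 SD, ignoring values outside control-based bounds, cut at about 4.8% in these data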;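 also: value is the 4 h activation minus the activation read at time zero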
EDANS interf: counter-screen for kallikrein-7 activators: EDANS-DABCYL interference, dose response. actives 20% (n = 250). EDANS-DABCYL peptide fluorescence interference, no enzyme. shares compounds with KLK7 zymogen act. EC50, µM. AID 720493;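 active = compounds that raise the fluorescence signal in this interference counterscreen, with EC50 at or below 10 µM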;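 also: intact quenched peptide substrate alone read at 355 nm excitation and 520 nm emission; signal is fluorescence gain from T0 to T4 after four hours at room temperature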
* marks the source's active call; other numbers are inactive results; i = inactive; · = no result shown. The list is not random: actives were taken first. Their share in the collection is about 3.4%.

SMILES | ADAM17 inh | PLC-beta3 inh | PLC-gamma1 inh | KLK7 zymogen act | ADAM10 inh | sPLA2-III inh | KLK7 act conf | EDANS interfere | others
CCn1c2ccccc2c2cc(NC(=O)CN3CCCC3)ccc21 | -4 | -9 | -2 | 82* | -8 | 1 | -1 | -1
CCc1c(C)c2cc(Cl)c(O)c(CN3CCCCC3)c2oc1=O | i | i | i | 51* | i | 3 | 69* | 72*
CCOC(=O)c1cnn2c(C)cc(-c3ccccc3)nc12 | -197 | i | i | 24* | i | 2 | 21* | 32*
O=C(CC1CCCCC1)NCc1nc(-c2ccccc2)no1 | -2 | -5 | -2 | 1 | 1 | -3 | · | ·
COc1ccc(C2Nc3ccccc3C(=O)N2NS(C)(=O)=O)c(OC)c1 (stereo not drawn) | -253 | i | -449 | 69* | i | -4 | 11 | 15*
Cc1ccc(NC(=O)CN2CCCCCC2)cc1[N+](=O)[O-] | -7 | -5 | 0 | 0 | -1 | 0 | · | ·
CC(=O)Nc1ccc2c3c(cccc13)C(=O)N(c1ccccc1)C2=O | i | i | i | 59* | i | -2 | 65* | 71*
Cc1cc(=O)[nH]c(SCc2nc3ncccn3c2Br)n1 | -300 | i | i | 29* | i | 10 | 12 | 15*
COc1ccc(CCN2C(=O)c3ccccc3NC2c2cc(Cl)c(O)c(OC)c2)cc1 (stereo not drawn) | -78 | -170 | -112 | 4 | -214 | -27 | · | ·
COc1ccc(CCNc2oc(COc3ccccc3)nc2C#N)cc1 | 6 | 0 | -2 | 1 | 19 | -17 | · | ·
O=C(NCCOc1ccccc1F)C1CCC(=O)N(CC2CCCCC2)C1 (stereo not drawn) | -5 | -9 | 3 | 0 | 0 | -5 | · | ·
CC(C)(C)OC(=O)CN1c2cccc3cccc(c23)S1(=O)=O | -71 | -234 | -178 | 13* | -163 | -1 | 6 | 13*
Cn1c(=O)c2c(nc(N/N=C/c3cccs3)n2Cc2ccccc2)n(C)c1=O | 2 | -6 | -27 | 0 | -4 | 5 | · | ·
Cc1noc(C)c1S(=O)(=O)N(C)C[C@@H]1OCc2cn(nn2)CCCC(=O)N([C@H](C)CO)C[C@H]1C | 0 | 2 | 3 | 0 | 11 | 3 | · | ·
Cc1[nH]c(=O)c(C#N)c(C)c1Cc1ccc(Cl)cc1Cl | -4 | 2 | 0 | 0 | 3 | -1 | · | ·
CC1CCCCN1Cc1c(O)ccc2c(=O)c(-c3ccc(Cl)cc3)coc12 (stereo not drawn) | -271 | i | i | 17* | i | -1 | 27* | 26*
COc1cc(C2Nc3ccccc3C(=O)N2c2ccc(Cl)cc2)c(Cl)cc1OCC(=O)O (stereo not drawn) | -207 | -436 | -369 | 22* | i | 7 | 26* | 27*
Cc1ccc2c(c1)c1c(n2CC(O)Cn2ccnc2C)C(=O)CCC1 (stereo not drawn) | -74 | -377 | -346 | 17* | -234 | -5 | 9 | 15*
CCC[C@H]1[C@@H](NC(=O)c2ccc(OC)cc2)CC[C@@]23CCCN2C(=O)CCC[C@@H]13 | -2 | 2 | 2 | · | 2 | 4 | · | ·
CC(C)=CCn1c2ccc(NC(=O)Nc3ccc(N(C)C)cc3)cc2c(=O)n1C | -65 | -225 | -177 | 14* | -264 | 18 | 5 | 6.5*
CCCc1cc(=O)[nH]c(SCC(=O)c2ccc3c(c2)NC(=O)CO3)n1 | 2 | -3 | 5 | 0 | -6 | -31 | · | ·
CC1=CC(O)(c2ccccn2)P(=O)(c2ccccc2)C=C1C (stereo not drawn) | -10 | -9 | -9 | -1 | -11 | 6 | · | ·
CC(=O)Nc1ccc(S(=O)(=O)Nc2cccc(-c3cn4cccnc4n3)c2)cc1 | -286 | -265 | -238 | 43* | i | -4 | 7 | 7.8*
CC(C)C[C@H]1COc2cc(Br)ccc2S(=O)(=O)N1Cc1cn(CCC2OCCO2)nn1 | 3 | 2 | 7 | 0 | 2 | -2 | · | ·
OC(c1ccc(F)cc1)c1nc(-c2csc3ccccc23)cs1 (stereo not drawn) | 5 | 0 | 5 | 1 | 8 | -2 | · | ·
SMILES | ADAM17 inh | PLC-beta3 inh | PLC-gamma1 inh | KLK7 zymogen act | ADAM10 inh | sPLA2-III inh | KLK7 act conf | EDANS interfere | others
O=C(O)c1cc(-c2ccc(-c3ccc(F)cc3)o2)nc2ccccc12 | -111 | i | i | 33* | -328 | -12 | 65* | 76*
COCCCn1c(=N)c(C(=O)NC2CCCCC2)cc2c(=O)n3ccccc3nc21 | i | i | i | 150* | i | 1 | 4 | -3
COc1ccccc1-c1nnc(SC2CCc3ccccc3NC2=O)s1 (stereo not drawn) | -11 | -2 | 1 | 13* | -23 | 0 | -4 | 6.3*
COC(=O)C(Cc1ccccc1)NC(=O)CNC(=O)c1ccc(Br)cc1 (stereo not drawn) | 1 | 4 | 4 | 0 | -2 | 0 | · | ·
N#Cc1c(N)n(CCCN2CCOCC2)c2nc3ccccc3nc12 | i | i | i | 47* | i | -4 | 68* | 79*
O=C(N[C@@H](Cc1cccnc1)C(=O)N1CCC[C@H]1C(=O)NCCc1ccccc1Cl)c1ccc(Cl)cc1Cl | -5 | 4 | 1 | 1 | -13 | 1 | · | ·
COc1ccc(-c2nnn3c2C2c4cc(-c5cccc(F)c5)ccc4CCN2C(=O)C3)cc1 (stereo not drawn) | -4 | -2 | -2 | 0 | -10 | 3 | · | ·
CCCc1cc2c(O)ccc(O)c2c(=O)o1 | -186 | -248 | -211 | 36* | i | -25 | 256* | 268*
Cc1c(NC(=O)C(C)OC(=O)c2ccc(NC(=O)CC#N)cc2)c(=O)n(-c2ccccc2)n1C (stereo not drawn) | 5 | -5 | 2 | 0 | -2 | 0 | · | ·
O=c1nc(-c2ccccc2)c2cc(Cl)ccc2[nH]1 | -54 | -217 | -152 | 14* | -163 | -7 | 29* | 28*
O=C1O[C@@H](c2ccc(O)cc2)Cc2cccc(O)c21 | -30 | -269 | -160 | 49* | -135 | -16 | 44* | 52*
COCCNC(=O)C1(C)Cc2c(-c3ccc(N(C)C)cc3)ccnc2O1 (stereo not drawn) | -107 | -364 | -267 | 10 | -388 | 1 | · | ·
CCC(NC(=O)Cc1c(C)c2c(cc(C)c3c(C)c(C)oc32)oc1=O)C(=O)O (stereo not drawn) | -109 | i | i | 23* | -323 | -2 | 16* | 1 | EDANS interf=>70
COc1cccc2c(=O)c3ccccc3oc12 | -91 | i | -414 | 13* | -303 | 0 | 15* | 21*
COc1cc2c(cc1OC)C(c1cc(Br)ccc1O)N(C(C)=O)CC2 (stereo not drawn) | -4 | -3 | -3 | -1 | -2 | 13 | · | ·
